The structures appear in SMILES notation. About 2,000 (0.91%) of roughly 220,000 compounds were called active. Inconclusive results (about 2%) are left out. Rule as the data show it: inconclusive = inhibition above about 80% without an active follow-up result; inactive = below that; test concentration not stated here. Only a sample is shown. Measured potencies and affinities stand elsewhere.

A short description of this assay: M. tuberculosis H37Rv growth inhibitors, H37Rv strain (AID 1626).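 Also: bacteria incubated seven days before Alamar blue readout; 0% = bacteria only wells and 100% = bacteria with antibiotic wells.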 Conditions: active compounds read high, concentration not given here.
In the case of `Cc1c(C)[n+](=O)c2c(n1[O-])C(Br)CCC2Br` (stereo not given), the inhibition (in general, the relative decrease from the control value, in per cent) was 0.09% (inactive).

Regarding `COC(=O)c1cccc(NC(N)=S)c1`, the inhibition is 2.04% (inactive).

Regarding `NC(=O)Oc1cccc(OC(N)=O)c1`, the inhibition is -7.05% (inactive).

Consider `C#CCOc1ccc(Br)cc1/C=N/O`, for which the inhibition is 7.55% (inactive).

As to `O=C(NCc1cccs1)c1cc(-c2ccncc2)nc2ccc(Br)cc12`, the inhibition was 71.8% (inactive).

`Cc1cc(N)n2ncc(-c3cccc(Br)c3)c2n1`: the inhibition is 22.8% (inactive).

On to `O=C(O)CSC1c2ccccc2C(=O)N1c1ccccc1` (stereo not given), for which the inhibition was -1.63% (inactive).

For `CC(C)CNC(=O)Cn1c(=O)c2c(ncn2CC(C)C)n(Cc2ccccc2)c1=O`, the inhibition is 7.42% (inactive).

In the case of `Cc1ccc(NC(=S)NNC(=O)c2ccco2)cc1`, the inhibition was 7.01% (inactive).

As to `O=C(Nc1ncc(Cc2ccccc2Cl)s1)c1ccc(-c2cccc([N+](=O)[O-])c2)o1`, the inhibition is -0.67% (inactive).

On to `O=C(Nc1ncc(Cc2cccc([N+](=O)[O-])c2)s1)c1ccco1`, for which the inhibition is 1.37% (inactive).

Turning to `COC(=O)c1ccc(OCC(O)CN2C(=O)NC(C)(C)C2=O)cc1` (stereo not given), the inhibition was -2.31% (inactive).

As to `CN(C)C(CNC(=O)c1cc(S(=O)(=O)N(C)c2ccccc2)ccc1Cl)c1cccs1` (stereo not given), the inhibition is -3.17% (inactive).

In the case of `Cc1occc1C(=O)N/N=C/C1=C(N2CCOCC2)C(=C\c2ccc(Cl)cc2)/CC1`, the inhibition was -4.7% (inactive).

For the compound `O=C(NCc1cccnc1)c1ccc(COc2ccccc2Br)cc1`, the inhibition was 12% (inactive).

For the compound `O=C(NCCC(=O)N1CCOCCOCCOCCOCC1)OCc1ccccc1`, the inhibition is -3.39% (inactive).

`CCOC(=O)N1CCN(C(=O)c2ccc3nc4ccc(Cl)cc4c(=O)n3c2)CC1`: the inhibition is 2.6% (inactive).

As to `NS(=O)(=O)c1ccc(CNC(=O)c2cc(-c3ccccn3)nc3ccc(Cl)cc23)cc1`, the inhibition was 8.36% (inactive).

Turning to `CCNC(=O)CN1C(=O)NC(Cc2ccccc2)(Cc2ccccc2)C1=O`, the inhibition is -0.94% (inactive).

On to `COc1ccc(NC(=O)Nc2ccc(F)cc2F)cc1`, for which the inhibition was 10.7% (inactive).

As to `COc1ccc(CN2C(=O)CS/C2=N/N=C/c2ccccc2)cc1`, the inhibition was -0.88% (inactive).

As to `CCNC(=S)N(Cc1c(C)noc1C)c1ccccc1`, the inhibition was -11.8% (inactive).

As to `CCOc1cc(/C=N/NC(=O)CSc2nncn2C)ccc1OCc1cccc(C)c1`, the inhibition was 5.11% (inactive).

Regarding `COc1cccc(C2C3=C(N=c4s/c(=C\c5ccccc5O)c(=O)n42)c2ccccc2CC3)c1OC` (stereo not given), the inhibition was 5.15% (inactive).

For the compound `COc1ccccc1C1C2=C(N=c3s/c(=C/c4cccc(OCC(=O)O)c4)c(=O)n31)c1ccccc1CC2` (stereo not given), the inhibition is -4.54% (inactive).

As for `COc1cccc(C2C3=C(N=c4s/c(=C\c5ccc(O)cc5)c(=O)n42)c2ccccc2CC3)c1OC` (stereo not given), the inhibition is 6.52% (inactive).

Turning to `COc1ccc(/C=c2/sc3n(c2=O)C(c2ccccc2OC)C2=C(N=3)c3ccccc3CC2)cc1O` (stereo not given), the inhibition was 16.2% (inactive).

Regarding `CCOc1ccc(NC(=O)Nc2ccc(Br)cn2)cc1`, the inhibition is 0.855% (inactive).

Consider `CCOC(=O)N1CCN(C(=O)c2ccccc2NC(=O)c2ccc(F)cc2)CC1`, for which the inhibition was 22.6% (inactive).

Consider `COc1ccc(C2/C=C\CN(C(=O)Oc3ccccc3)CC(=O)N2Cc2ccc(F)cc2)cc1` (stereo not given), for which the inhibition was 0.77% (inactive).

For the compound `CC(NC(=O)Cn1c(NCCO)nc2ccccc21)C1CC2CCC1C2` (stereo not given), the inhibition was -0.5% (inactive).

As to `O=C1C(NS(=O)(=O)c2cccs2)=C(N2CCN(c3cccc(Cl)c3)CC2)C(=O)c2ccccc21`, the inhibition was 72.6% (inactive).

Take `O=C1C(NS(=O)(=O)c2cccs2)=C(N2CCN(c3ccccc3)CC2)C(=O)c2ccccc21`: the inhibition was 6.53% (inactive).

Turning to `COc1ccccc1N1C(=O)C2CC=CC(C)C2C1=O` (stereo not given), the inhibition is -9.33% (inactive).

In the case of `Cc1sc2nc(CN3CCOCC3)nc(Cl)c2c1C`, the inhibition is 1.93% (inactive).

As for `Cc1sc2nc(CN3CCOCC3)nc(N3CCOCC3)c2c1C`, the inhibition was -5.18% (inactive).

`COC(=O)C1(C(F)(F)F)N=C2Sc3ccccc3N2C(N2CCOCC2)=N1` (stereo not given): the inhibition is -2.56% (inactive).

As to `N#Cc1ccc(-c2ccc(OCC(=O)NCCc3ccccc3)cc2)cc1`, the inhibition was 7.81% (inactive).

As for `COc1ccc(CCNC(=O)COc2ccc(-c3ccc(C#N)cc3)cc2)cc1`, the inhibition was -19.4% (inactive).

Take `CN(C)c1ccc(NC(=O)N2CCOCC2)cc1`: the inhibition was -3.81% (inactive).

`N#Cc1c(NC(=O)CN2C(=O)c3ccccc3C2=O)oc(-c2ccccc2)c1-c1ccccc1`: the inhibition is -4.11% (inactive).

For `Cc1[nH]c2ccccc2c1C(=O)C(=O)NCC1CCCO1` (stereo not given), the inhibition is 7.05% (inactive).

`Brc1ccc(-c2csc(-c3ccncc3)n2)cc1`: the inhibition was 40.3% (inactive).

Turning to `CCCOc1ccc(-c2nc(-c3ccc(N)cc3)cs2)cc1`, the inhibition was 1.99% (inactive).

With `Cc1ccc(-c2csc(-c3ccncc3)n2)cc1`, the inhibition is -6.57% (inactive).

Regarding `Brc1ccc(-c2csc(Nc3nc(-c4ccc(Br)cc4)cs3)n2)cc1`, the inhibition is 7.47% (inactive).

For the compound `Cc1nc(N2CCN(c3ccccc3)CC2)[nH]c(=O)c1CCC(C)C`, the inhibition was 6.58% (inactive).

On to `Nc1nc(SCC(=O)N2CCCc3ccccc32)n(-c2ccccc2)n1`, for which the inhibition was -0.56% (inactive).

In the case of `CCC1S/C(=N\S(=O)(=O)c2cccs2)N(C2CCCCC2)C1=O` (stereo not given), the inhibition was -5.04% (inactive).

In the case of `CC1(C)Cc2c(sc(NC(=O)Cc3ccccc3)c2C#N)CO1`, the inhibition is -0.57% (inactive).

Consider `O=C(NC1CCCCC1)N(Cc1nc2ccccc2c(=O)[nH]1)C1CCCCC1`, for which the inhibition is 12.6% (inactive).

As to `Cc1ccc(Oc2nc(CN3CCOCC3)nc3sc4c(c23)CCC(C)C4)cc1C` (stereo not given), the inhibition is 40.8% (inactive).

For the compound `Cc1cccc(Oc2nc(CN3CCOCC3)nc3sc4c(c23)CCCC4)c1`, the inhibition was 14% (inactive).

Turning to `O=C(Nc1ccc2c3c(cccc13)CC2)c1cccc([N+](=O)[O-])c1`, the inhibition is 2.05% (inactive).

On to `O=C(/C=C/c1ccccc1Cl)NCc1ccccc1`, for which the inhibition was -0.07% (inactive).

Take `CC(Cc1ccccc1)NC(=O)/C=C/c1ccc(Cl)cc1` (stereo not given): the inhibition is -0.45% (inactive).

As to `CCC(CC)NC(=O)/C=C/c1ccccc1Cl`, the inhibition was -14.3% (inactive).

Consider `COC(=O)[C@H](CC(C)C)NC(=O)NCc1ccc(Cl)cc1`, for which the inhibition was -2% (inactive).

In the case of `CCOC(=O)Nc1ccc2c(c1)nc(CN1CCOCC1)n2C`, the inhibition is -2.73% (inactive).

Consider `Cc1ccc2nc(N(CCCN(C)C)C(=O)c3ccc(S(=O)(=O)N(C)C)cc3)sc2c1`, for which the inhibition was -7.66% (inactive).

Turning to `CN(C)CCCN(C(=O)c1ccc2c(c1)CCCC2)c1nc2ccc(F)cc2s1`, the inhibition is 62.6% (inactive).

As for `N#Cc1cnn2c1nc(N1CCOCC1)c1ccccc12`, the inhibition is 3.61% (inactive).

For `O=C(O)c1ccc(/C=N/NC(=O)c2ccc(NS(=O)(=O)c3cccs3)cc2)cc1`, the inhibition was 7.29% (inactive).

As to `CC(=O)/C(=C/N(C)C)C(=O)Nc1ccc(Cl)cc1Cl`, the inhibition was 5.27% (inactive).

Consider `CN(C)CCNC(=S)Nc1ccc(Cl)cc1Cl`, for which the inhibition is 3.74% (inactive).

Consider `Cc1cc(=O)n2nc(N3CCC(C(=O)N4CCN(C)CC4)CC3)sc2n1`, for which the inhibition was -6.22% (inactive).

On to `CCN(CC)S(=O)(=O)c1ccc(C)c(NC(=O)Cn2cnc3cc([N+](=O)[O-])ccc3c2=O)c1`, for which the inhibition was -5.31% (inactive).

For `O=C(CSc1nnc(-c2ccccc2)o1)N1CCc2ccccc2C1`, the inhibition was 0.6% (inactive).

With `COc1ccc(-c2nnc(SCC(=O)N3CCc4ccccc4C3)o2)cc1`, the inhibition is 55.5% (inactive).

In the case of `COc1ccc(NC(=O)C(OC)c2ccccc2)cc1Cl` (stereo not given), the inhibition is 4.82% (inactive).

As for `COc1cccc(CNc2ccc(F)c(Cl)c2)c1OC`, the inhibition was 9.35% (inactive).

`O=C(/C=C/c1ccc(Cl)cc1)NCc1ccco1`: the inhibition is -3.37% (inactive).

Regarding `CCn1c(SCC(=O)Nc2ccc(C)cc2)nc2nc3c(cc2c1=O)COC(C)(C)C3`, the inhibition was 11.8% (inactive).

Consider `Nc1o[nH]c(=O)c1Cc1ccccc1`, for which the inhibition was -2.12% (inactive).

Regarding `CCOC(=O)c1sc(NC(=O)CCN2C(=O)c3ccccc3C2=O)c(C(=O)OCC)c1C`, the inhibition was -2.12% (inactive).

Consider `CCOC(=O)c1sc(NC(=O)CNCc2cccnc2)c(C(=O)OCC)c1C`, for which the inhibition was 0.97% (inactive).

On to `CC1CCN(CC(=O)NCc2ccco2)CC1`, for which the inhibition was -7.7% (inactive).

In the case of `COC(=O)c1sccc1NC(=O)COc1cccc(C)c1`, the inhibition is 0.14% (inactive).

Turning to `Cc1cc(CSc2ccccc2)ccc1NC(=O)c1ccc(CN2CCOCC2)cc1`, the inhibition was 7.66% (inactive).

`O=C(NC(=S)Nc1ccc(CN2CCOCC2)cc1)c1ccc(-c2ccc(Br)cc2)o1`: the inhibition was 42.5% (inactive).

With `NC(=O)c1ccc(NC(=O)c2ccc(CN3CCOCC3)cc2)cc1`, the inhibition was -7.24% (inactive).

For the compound `O=C(Nc1ccc(CN2CCOCC2)cc1)c1ccc(-c2cccc(Cl)c2)o1`, the inhibition was 8.55% (inactive).

Turning to `CC(OC(=O)c1ccccc1Oc1ccccc1)C(=O)NC1CC1` (stereo not given), the inhibition is 4.72% (inactive).

As to `O=S(=O)(Nc1nc2ccccc2nc1-[n+]1ccccc1)c1ccc(Cl)cc1`, the inhibition was -0.65% (inactive).

For `O=C1c2cccc3cc([N+](=O)[O-])cc(c23)C(=O)N1c1ccccc1O`, the inhibition is 6.45% (inactive).

As to `Nc1cc2c3c(cccc3c1)C(=O)N(CCN1CCCC1)C2=O`, the inhibition is 18.6% (inactive).

In the case of `Cc1nn(-c2ccccc2)c(Cl)c1C(=O)NCC(=O)O`, the inhibition was 4.16% (inactive).

On to `Fc1cccc(-n2ncc(-c3nnnn3-c3ccccc3)c2C(F)(F)F)c1`, for which the inhibition was -6.57% (inactive).

For the compound `O=[N+]([O-])c1c(NCc2ccco2)ccc2nonc12`, the inhibition was -3.46% (inactive).

With `CC(=O)OCCCNc1cc(Sc2ccc(C)cc2)c2nonc2c1[N+](=O)[O-]`, the inhibition was 13.8% (inactive).

As for `CCC(=O)OCCNc1cc(Sc2nc3ccccc3[nH]2)c2nonc2c1[N+](=O)[O-]`, the inhibition was 42.4% (inactive).

For the compound `CC(=O)OCCNc1cc(Sc2nc3ccccc3[nH]2)c2nonc2c1[N+](=O)[O-]`, the inhibition is -3.19% (inactive).

`O=[N+]([O-])c1c(NCCCO)cc(SCc2ccco2)c2nonc12`: the inhibition was 74.7% (inactive).

Consider `O=[N+]([O-])c1c(NCCCO)cc(Sc2ccc(Cl)cc2)c2nonc12`, for which the inhibition was 53.5% (inactive).

As to `CC(=O)OCCCNc1cc(Sc2ccc(Cl)cc2)c2nonc2c1[N+](=O)[O-]`, the inhibition was 8.58% (inactive).

Values taken from PubChem BioAssay AID1626 (SRMLSC, 2009).
